Measurements taken from the supplement of paper PMC8728848.
Shown is part of a subset that was picked to be rich in the strongest signals.

Tests used:
Test in all cases: glycan array binding signal (z-score within array); higher = stronger binding
Details in all cases: glycan notation: IUPAC condensed, linker removed
[1] = target: Fuc(a1-2)Gal(b1-3)GalNAc(b1-3)Gal(a1-4)Gal(b1-4)Glc
How it was run: (§1)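 Arrays were curated from the Consortium for Functional Glycomics database, 3228 in total, and kept only where the protein sequence was available. Binding is expressed as a within-array Z-score. This score was averaged across arrays of the same protein sequence at different concentrations or buffers and across linkers, and negative values can be read as non-binding.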

[2] = target: Fuc(a1-2)[Gal(a1-3)]Gal(b1-4)GlcNAc(b1-2)Man(a1-3)[Fuc(a1-2)[Gal(a1-3)]Gal(b1-4)GlcNAc(b1-2)Man(a1-6)]Man(b1-4)GlcNAc(b1-4)GlcNAc
How it was run: as §1

[3] = target: Fuc(a1-2)[Gal(a1-3)]Gal(b1-4)GlcNAc(b1-3)[Fuc(a1-2)[Gal(a1-3)]Gal(b1-4)GlcNAc(b1-6)]GalNAc
How it was run: as §1

[4] = target: Fuc(a1-2)[Gal(a1-3)]Gal(b1-4)GlcNAc(b1-6)GalNAc
How it was run: as §1

[5] = target: Fuc(a1-2)[GalNAc(a1-3)]Gal(b1-4)[Fuc(a1-3)]GlcNAc
How it was run: as §1

[6] = target: Fuc(a1-3)[Gal(b1-4)]GlcNAc(b1-6)GalNAc
How it was run: as §1

[7] = target: Fuc(a1-3)[Gal3S(b1-4)]Glc
How it was run: as §1

[8] = target: Gal(a1-3)Gal(b1-4)[Fuc(a1-3)]GlcNAc(b1-2)Man(a1-3)[Gal(a1-3)Gal(b1-4)[Fuc(a1-3)]GlcNAc(b1-2)Man(a1-6)]Man(b1-4)GlcNAc(b1-4)GlcNAc
How it was run: as §1

Gal(a1-4)GlcNAc = target: Gal(a1-4)GlcNAc
How it was run: as §1

Gal(b1-3)Gal = target: Gal(b1-3)Gal
How it was run: as §1

[9] = target: Gal(b1-3)GlcNAc(a1-3)Gal(b1-4)GlcNAc
How it was run: as §1

Gal(b1-3)GlcNAc(b1-2)Man = target: Gal(b1-3)GlcNAc(b1-2)Man
How it was run: as §1

[10] = target: Gal(b1-3)GlcNAc(b1-3)Gal(b1-3)GlcNAc
How it was run: as §1

[11] = target: Gal(b1-3)[Neu5Ac(a2-6)]GalNAc
How it was run: as §1

[12] = target: Gal(b1-3)[Neu5Ac(a2-6)]GlcNAc(b1-4)Gal(b1-4)Glc
How it was run: as §1

Gal(b1-4)Gal = target: Gal(b1-4)Gal
How it was run: as §1

Gal(b1-4)GlcNAc = target: Gal(b1-4)GlcNAc
How it was run: as §1

[13] = target: Gal(b1-4)GlcNAc(b1-3)Gal(b1-4)GlcNAc(b1-2)Man(a1-3)[Gal(b1-4)GlcNAc(b1-3)Gal(b1-4)GlcNAc(b1-2)Man(a1-6)]Man(b1-4)GlcNAc(b1-4)GlcNAc
How it was run: as §1

[14] = target: Gal(b1-4)GlcNAc(b1-3)Gal(b1-4)GlcNAc(b1-2)[Gal(b1-4)GlcNAc(b1-3)Gal(b1-4)GlcNAc(b1-6)]Man(a1-6)[Gal(b1-4)GlcNAc(b1-3)Gal(b1-4)GlcNAc(b1-2)Man(a1-3)]Man(b1-4)GlcNAc(b1-4)GlcNAc
How it was run: as §1

[15] = target: Gal(b1-4)GlcNAc(b1-3)Gal(b1-4)GlcNAc(b1-3)GalNAc
How it was run: as §1

[16] = target: Gal(b1-4)GlcNAc(b1-3)[GlcNAc(b1-6)]Gal(b1-4)GlcNAc
How it was run: as §1

Gal3S(b1-4)Glc6S = target: Gal3S(b1-4)Glc6S
How it was run: as §1

[17] = target: Gal3S(b1-4)[Fuc(a1-3)]GlcNAc6S
How it was run: as §1

Gal6P(b1-4)GlcNAc = target: Gal6P(b1-4)GlcNAc
How it was run: as §1

GalNAc(b1-4)GlcNAc = target: GalNAc(b1-4)GlcNAc
How it was run: as §1

GalNAc4S6S(b1-4)GlcNAc = target: GalNAc4S6S(b1-4)GlcNAc
How it was run: as §1

Glc(a1-6)Glc(a1-6)Glc = target: Glc(a1-6)Glc(a1-6)Glc
How it was run: as §1

[18] = target: GlcNAc(b1-2)[GlcNAc(b1-4)]Man(a1-3)[GlcNAc(b1-4)][GlcNAc(b1-2)Man(a1-6)]Man(b1-4)GlcNAc(b1-4)GlcNAc
How it was run: as §1

[19] = target: GlcNAc(b1-3)Gal(b1-4)GlcNAc(b1-3)Gal(b1-4)GlcNAc(b1-2)Man(a1-3)[GlcNAc(b1-3)Gal(b1-4)GlcNAc(b1-3)Gal(b1-4)GlcNAc(b1-2)Man(a1-6)]Man(b1-4)GlcNAc(b1-4)GlcNAc
How it was run: as §1

[20] = target: GlcNAc(b1-3)Gal(b1-4)GlcNAc(b1-3)Gal(b1-4)GlcNAc(b1-3)Gal(b1-4)GlcNAc(b1-3)Gal(b1-4)GlcNAc(b1-2)Man(a1-3)[GlcNAc(b1-3)Gal(b1-4)GlcNAc(b1-3)Gal(b1-4)GlcNAc(b1-3)Gal(b1-4)GlcNAc(b1-3)Gal(b1-4)GlcNAc(b1-2)Man(a1-6)]Man(b1-4)GlcNAc(b1-4)GlcNAc
How it was run: as §1

[21] = target: GlcNAc(b1-3)Gal(b1-4)GlcNAc(b1-6)[Gal(b1-3)]GalNAc
How it was run: as §1

GlcNAc(b1-4)GlcNAc = target: GlcNAc(b1-4)GlcNAc
How it was run: as §1

Kdn(a2-3)Gal(b1-3)GlcNAc = target: Kdn(a2-3)Gal(b1-3)GlcNAc
How it was run: as §1

Kdn(a2-3)Gal(b1-4)Glc = target: Kdn(a2-3)Gal(b1-4)Glc
How it was run: as §1

[22] = target: Man(a1-2)Man(a1-2)Man(a1-3)Man
How it was run: as §1

[23] = target: Neu5Ac(a2-3)Gal(b1-3)GlcNAc(b1-2)[Neu5Ac(a2-3)Gal(b1-3)GlcNAc(b1-4)]Man(a1-6)[Neu5Ac(a2-3)Gal(b1-3)GlcNAc(b1-2)Man(a1-3)]Man(b1-4)GlcNAc(b1-4)GlcNAc
How it was run: as §1

[24] = target: Neu5Ac(a2-3)Gal(b1-3)GlcNAc6S
How it was run: as §1

[25] = target: Neu5Ac(a2-3)Gal(b1-4)GlcNAc(b1-2)Man
How it was run: as §1

[26] = target: Neu5Ac(a2-3)Gal(b1-4)[Fuc(a1-3)]GlcNAc(b1-6)[Neu5Ac(a2-3)Gal(b1-3)]GalNAc
How it was run: as §1

[27] = target: Neu5Ac(a2-6)Gal(b1-4)GlcNAc(b1-2)Man(a1-3)[GlcNAc(b1-4)][Neu5Ac(a2-6)Gal(b1-4)GlcNAc(b1-2)Man(a1-6)]Man(b1-4)GlcNAc(b1-4)GlcNAc
How it was run: as §1

[28] = target: Neu5Ac(a2-6)Gal(b1-4)GlcNAc(b1-2)Man(a1-3)[Neu5Ac(a2-3)Gal(b1-4)GlcNAc(b1-2)Man(a1-6)]Man(b1-4)GlcNAc(b1-4)GlcNAc
How it was run: as §1

[29] = target: Neu5Ac(a2-6)Gal(b1-4)GlcNAc(b1-2)Man(a1-3)[Neu5Ac(a2-6)Gal(b1-4)GlcNAc(b1-2)Man(a1-6)]Man(b1-4)GlcNAc(b1-4)[Fuc(a1-6)]GlcNAc
How it was run: as §1

[30] = target: Neu5Ac(a2-6)Gal(b1-4)GlcNAc(b1-2)Man(a1-6)Man(b1-4)GlcNAc(b1-4)GlcNAc
How it was run: as §1

[31] = target: Neu5Ac(a2-6)Gal(b1-4)GlcNAc(b1-3)Gal(b1-3)GlcNAc
How it was run: as §1

[32] = target: Neu5Ac(a2-8)Neu5Ac(a2-8)Neu5Ac
How it was run: as §1

B1: Gal-9-hFc (Mus musculus), O08573-2 (protein)
chain: MALFSAQSPYINPIIPFTGPIQGGLQEGLQVTLQGTTKSFAQRFVVNFQNSFNGNDIAFHFNPRFEEGGYVVCNTKQNGQWGPEERKMQMPFQKGMPFELCFLVQRSEFKVMVNKKFFVQYQHRVPYHLVDTIAVSGCLKLSFITFQTQNFRPAHQAPMAQTTIHMVHSTPGQMFSTPGIPPVVYPTPAYTIPFYTPIPNGLYPSKSIMISGNVLPDATRFHINLRCGGDIAFHLNPRFNENAVVRNTQINNSWGQEERSLLGRMPFSRGQSFSVWIICEGHCFKVAVNGQHMCEYYHRLKNLQDINTLEVAGDIQLTHVQT
- glycan array binding signal (z-score) [1]: -0.29
- glycan array binding signal (z-score) [2]: 1.3
- glycan array binding signal (z-score) [3]: 4.4
- glycan array binding signal (z-score) [4]: 0.473
- glycan array binding signal (z-score) [5]: -0.286
- glycan array binding signal (z-score) [6]: 0.042
- glycan array binding signal (z-score) [7]: -0.196
- glycan array binding signal (z-score) [8]: -0.043
- glycan array binding signal (z-score) (Gal(a1-4)GlcNAc): -0.452
- glycan array binding signal (z-score) (Gal(b1-3)Gal): 0.036
- glycan array binding signal (z-score) [9]: -0.259
- glycan array binding signal (z-score) (Gal(b1-3)GlcNAc(b1-2)Man): -0.243
- glycan array binding signal (z-score) [10]: 0.085
- glycan array binding signal (z-score) [11]: 0.317
- glycan array binding signal (z-score) [12]: -0.501
- glycan array binding signal (z-score) (Gal(b1-4)Gal): 0.307
- glycan array binding signal (z-score) (Gal(b1-4)GlcNAc): -0.167
- glycan array binding signal (z-score) [13]: 1.94
- glycan array binding signal (z-score) [14]: 3.74
- glycan array binding signal (z-score) [15]: 0.354
- glycan array binding signal (z-score) [16]: 2.07
- glycan array binding signal (z-score) (Gal3S(b1-4)Glc6S): 4.35
- glycan array binding signal (z-score) [17]: 3.57
- glycan array binding signal (z-score) (Gal6P(b1-4)GlcNAc): -0.364
- glycan array binding signal (z-score) (GalNAc(b1-4)GlcNAc): -0.176
- glycan array binding signal (z-score) (GalNAc4S6S(b1-4)GlcNAc): -0.079
- glycan array binding signal (z-score) (Glc(a1-6)Glc(a1-6)Glc): 0.138
- glycan array binding signal (z-score) [18]: 2.04
- glycan array binding signal (z-score) [19]: 0.436
- glycan array binding signal (z-score) [20]: -0.207
- glycan array binding signal (z-score) [21]: -0.325
- glycan array binding signal (z-score) (GlcNAc(b1-4)GlcNAc): 4.66
- glycan array binding signal (z-score) (Kdn(a2-3)Gal(b1-3)GlcNAc): -0.153
- glycan array binding signal (z-score) (Kdn(a2-3)Gal(b1-4)Glc): 2.38
- glycan array binding signal (z-score) [22]: -0.431
- glycan array binding signal (z-score) [23]: -0.482
- glycan array binding signal (z-score) [24]: -0.023
- glycan array binding signal (z-score) [25]: 3.47
- glycan array binding signal (z-score) [26]: 0.233
- glycan array binding signal (z-score) [27]: -0.272
- glycan array binding signal (z-score) [28]: -0.448
- glycan array binding signal (z-score) [29]: -0.496
- glycan array binding signal (z-score) [30]: -0.192
- glycan array binding signal (z-score) [31]: -0.307
- glycan array binding signal (z-score) [32]: 2.03
